Screening results from PubChem.
U2OS ROS induce – inducers of reactive oxygen species in cancer cells. ROS induction (% of piperlongumine), % at 10 µM. hit rate 2% among 46,000. U2OS ROS induction, H2DCF-DA fluorescence; in the data active = ROS induction above about 79%, passing the limit was not always enough;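 also: 0% = DMSO vehicle median and 100% = reference compound median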
YB-1 expr inh – YB-1 expression inhibition; hit rate 0.37% among 30,000; U2OS, qRT-PCR YB-1 vs CDIP delta delta Cp, 16 h; active compounds read high; zero = DMSO, each unit about twofold; delta delta Cp (YB-1 minus CDIP) (test concentration not listed);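 active = delta delta Cp rounded down to an integer at or above 3, about 3 SD of DMSO wells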;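 also: higher means less YB-1 transcript or more CDIP transcript relative to DMSO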
* marks the source's active call; other numbers are inactive results; . = no result given. A selection: hits, their analogues and other compounds. The true share with any hit is near 2.1%.

SMILES	U2OS ROS induce	YB-1 expr inh
CCCCn1c(CCNC(=O)C(C)C)nc2ccccc21	1.6	.
NC(=O)C(Cc1ccccc1)N1C(=O)C2C3C=CC(C3)C2C1=O (stereo unspecified)	-6.8	.
CC(C)Nc1nc(-c2ccccc2)nc2ccccc12	4.8	.
C[C@H](CO)N1C[C@H](C)[C@H](CN(C)C(=O)NC2CCCCC2)Oc2ncc(/C=C/c3ccccc3)cc2C1=O	109.2*	-0.638
O=C(NCc1ccco1)c1cnn2c(C(F)F)cc(-c3ccccc3)nc12	192.9*	.
C[C@H](CO)N1C[C@H](C)[C@@H](CN(C)Cc2ccc(Oc3ccccc3)cc2)Oc2c(NC(=O)Nc3ccc(F)cc3)cccc2C1=O	82.0*	0.379
O=C(CCSCc1ccccc1Cl)NCc1ccccc1Cl	-4.2	.
CN(CC(=O)C1=C(c2ccc(Br)cc2)C(=O)c2ccccc2C1=O)c1ccccc1	16.8	0.0718
O=C(CCSc1nc(-c2ccccc2)cs1)Nc1ccccc1	105.6*	.
Cc1cccc(N2CCN(C(=O)CN3C(=O)c4ccccc4C3=O)CC2)c1C	-10.8	.
CCC(Sc1nc(Nc2ccc(F)cc2)c2ccccc2n1)C(=O)Nc1ccc2c(c1)OCO2 (stereo unspecified)	118.4*	.
C[C@H]1CN([C@@H](C)CO)C(=O)c2cc(NC(=O)C3CCCCC3)ccc2O[C@@H]1CN(C)Cc1ccc(Oc2ccccc2)cc1	88.9*	0.128
C[C@H]1CN([C@@H](C)CO)C(=O)Cc2cc(NC(=O)CCN3CCOCC3)ccc2O[C@H]1CN(C)Cc1ccc(Cl)c(Cl)c1	-2.8	0.229
COc1ccc(NC(=O)N(C)C[C@H]2Oc3c(cccc3N(C)C)C(=O)N([C@H](C)CO)C[C@@H]2C)cc1	79.4*	0.287
CCCCN(C)c1ccc(C(=O)OC)cc1NC(=S)Nc1cccc(C)c1	1.6	.
C[C@@H]1CN([C@H](C)CO)C(=O)c2cccc(NC(=O)c3cnccn3)c2O[C@H]1CN(C)Cc1ccc(Oc2ccccc2)cc1	21.0	-0.193
C[C@@H]1CN([C@H](C)CO)C(=O)c2cc(NC(=O)NC3CCCCC3)ccc2O[C@@H]1CN(C)Cc1ccc(-c2ccccc2)cc1	-1.8	0.164
COc1ccc(CN(C)C[C@@H]2Oc3c(NC(=O)Nc4ccccc4)cccc3C(=O)N([C@@H](C)CO)C[C@H]2C)cc1	15.3	0.333
C[C@H](CO)N1C[C@H](C)[C@H](CN(C)C(=O)Nc2ccccc2)Oc2ncc(-c3cccc(C(F)(F)F)c3)cc2C1=O	98.2*	0.0882
COc1ccc(-c2cc(OC(=O)c3ccccc3)cc3sc(=O)oc23)cc1	28.4	.
Cc1ccc(C(CC(=O)O)c2ccco2)cc1 (stereo unspecified)	1.5	.
N#CCNC(=O)c1ccc(-c2ccccc2)cc1	4.6	.
COc1ccc(C(=O)Cn2c3ccccc3n3nc(-c4ccccc4)nc23)cc1OC	-2.8	.
C[C@H](CO)N1C[C@H](C)[C@H](CN(C)C(=O)Nc2ccc(F)cc2)Oc2ncc(-c3cccc(F)c3)cc2C1=O	74.8	-0.339
COc1ccccc1OCC(=O)Nc1cccc(-c2nnc(-c3ccccc3)o2)c1	-2.4	.
SMILES	U2OS ROS induce	YB-1 expr inh
CC(C)NC(=O)N(C)C[C@@H]1OCCCC[C@@H](C)Oc2ccc(NS(=O)(=O)c3ccc(Cl)cc3)cc2C(=O)N([C@H](C)CO)C[C@@H]1C	10.8	0.0662
O=C(/C=C/c1ccccc1)Nc1ccc2[nH]c(=O)[nH]c2c1	0.5	.
Cc1ccc(S(=O)(=O)Nc2cccc3c2O[C@H](CN(C)Cc2ccc(Oc4ccccc4)cc2)[C@H](C)CN([C@H](C)CO)C3=O)cc1	125.0*	0.0934
COc1ccc(-c2oc3ncn(CCO)c(=N)c3c2-c2ccc(OC)cc2)cc1	0.5	.
O=C(Cc1ccc(Cl)cc1)Nc1cccc(-c2nc3cc4ccccc4cc3[nH]2)c1	24.1	.
C[C@@H]1CN([C@H](C)CO)C(=O)Cc2cc(NC(=O)Nc3ccc4c(c3)OCO4)ccc2O[C@@H]1CN(C)C	-2.0	0.215
C[C@H](CO)N1C[C@H](C)[C@@H](CN(C)Cc2ccc(Oc3ccccc3)cc2)Oc2c(NC(=O)c3ccc(-c4nccs4)cc3)cccc2C1=O	119.6*	-0.672
Cc1c(C(=O)NCc2ccc(N3CCN(C)CC3)cc2)cnn1-c1ccc(Cl)cc1	0.8	.
C[C@H](CO)N1C[C@H](C)[C@@H](CN(C)Cc2ccc(Oc3ccccc3)cc2)Oc2c(NC(=O)c3cnccn3)cccc2C1=O	134.3*	-0.606
O=C(CN1C(=O)C2C3C=CC(C3)C2C1=O)Nc1ccc2ncccc2c1 (stereo unspecified)	-21.2	.
COc1ccc(NC(=O)Nc2ccc3c(c2)C(=O)N([C@H](C)CO)C[C@H](C)[C@H](CN(C)S(=O)(=O)c2ccc(F)cc2)O3)cc1	56.2	10*
C[C@@H]1CCCCO[C@H](CN(C)Cc2ccc(C(F)(F)F)cc2)[C@@H](C)CN([C@H](C)CO)C(=O)c2cc(NC(=O)C3CCCCC3)ccc2O1	87.3*	-0.501
O=C1O[C@@H](c2ccccc2)[C@@H](c2ccccc2)N2[C@@H](c3ccc(OCCO)cc3)[C@]3(C(=O)Nc4ccc(C#CCCO)cc43)[C@@H](C(=O)N3CCCCCCC3)[C@H]12	17.4	0.118
CCCCN(C)c1sc(S(C)(=O)=O)nc1S(=O)(=O)c1ccc(C)cc1	-9.0	.
C=CCN1C(=O)NC(=O)/C(=C\c2cn(Cc3ccccc3)c3ccccc23)C1=O	155.1*	.
CCOc1ccc2nc(SCC(=O)N3CCOCC3)sc2c1	1.3	.
